Of roughly 8,800 targets only a part is listed; those with a hit were picked by preference. About 0.5% of all pairs of compound and target were hits.
How the values were obtained:
Experiment in all cases: log2 fold change, soluble protein after heating vs DMSO (PISA); higher = thermal stabilisation; K562 lysate, 10 uM; active = over 0.2 and 3.5 SD of the protein, either way, in both replicates (recomputed)
erlotinib = compound: C#Cc1cccc(Nc2ncnc3cc(OCCOC)c(OCCOC)cc23)c1 [erlotinib]
Outline: (§1)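 Dounce homogenisation of K562 pellets in PBS pH 7.4 with 1 mM MgCl2 produced a crude extract, used at 1 mg/mL protein. Exposure to 10 μM compound lasted 30 min, and aliquots were then heated for 3 min across 48°C-58°C, pooled and brought to 0.5% NP-40 at 4°C. The supernatant after 21,000xg for 90 min was quantified by TMTpro 16plex LC-MS/MS with channel sums equalised. Duplicate values are given as log-two fold change in thermal stability relative to solvent controls.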

[1] = compound: C/C(=N\NC(=O)C1=CC(=CC=C1)S(=O)(=O)N2CCOCC2)/C3=C(C=CC(=C3)Cl)O
Outline: as §1

[2] = compound: C1=CC(=CC=C1C2=NC3=C(N2)C=C(C=C3)C(=O)N)OC4=CC=C(C=C4)Cl
Outline: as §1

[3] = compound: C1=CC2=C(C=CC(=C2)/C=C\3/C(=O)NC(=NCC4=CC=CS4)S3)N=C1
Outline: as §1

[4] = compound: C1=CC2=NC=CN=C2C=C1/C=C/3\C(=O)NC(=O)S3
Outline: as §1

[5] = compound: C1=CC=C(C=C1)C2=NC(=C(N2)C3=CC=NC=C3)C4=CC(=C(C=C4)Cl)O
Outline: as §1

[6] = compound: C1=CC=C2C(=C1)C3=NNC4=CC=CC(=C43)C2=O
Outline: as §1

[7] = compound: C1CCN(C1)C(=O)NC2=CC=CC(=C2)NC3=NC=C(C(=N3)NCCC4=CN=CN4)Br
Outline: as §1

[8] = compound: C1CN(CCC1(CC2=CC=C(C=C2)Cl)N)C3=NC=NC4=C3C=CN4
Outline: as §1

IRAK-1-4 Inhibitor I = compound: C1COCCN1CCN2C3=CC=CC=C3N=C2NC(=O)C4=CC(=CC=C4)[N+](=O)[O-] [IRAK-1-4 Inhibitor I]
Outline: as §1

Measured: log2 fold change

SBF1 isoform 4 (UniProt O95248)
inactive: erlotinib 0.033 | [1] -0.059 | [2] 0.042 | [3] -0.052 | [4] -0.005 | [5] -0.027 | [6] -0.029 | [7] 0.028 | [8] -0.026 | IRAK-1-4 Inhibitor I -0.002

SCO1 (UniProt O75880)
UniProt O75880, sequence (O75880 whole entry, looked up): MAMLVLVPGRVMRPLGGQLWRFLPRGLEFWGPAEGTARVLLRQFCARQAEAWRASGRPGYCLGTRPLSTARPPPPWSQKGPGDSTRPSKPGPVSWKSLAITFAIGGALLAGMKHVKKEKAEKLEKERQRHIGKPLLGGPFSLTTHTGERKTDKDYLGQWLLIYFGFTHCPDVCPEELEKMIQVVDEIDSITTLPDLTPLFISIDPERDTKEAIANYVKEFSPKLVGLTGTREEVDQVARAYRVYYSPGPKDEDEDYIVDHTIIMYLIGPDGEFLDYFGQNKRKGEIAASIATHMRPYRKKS
inactive: erlotinib 0.008 | [1] -0.06 | [2] 0.036 | [3] -0.014 | [4] 0.011 | [5] 0.012 | [6] -0.045 | [7] 0.033 | [8] 0.068 | IRAK-1-4 Inhibitor I 0.006

SAR1A (UniProt Q9NR31)
inactive: erlotinib -0.268 | [1] -0.112 | [2] 0.05 | [3] -0.019 | [4] -0.063 | [5] -0.056 | [6] 0.048 | [7] -0.08 | [8] 0.001 | IRAK-1-4 Inhibitor I -0.029

RAB21 (UniProt Q9UL25)
inactive: erlotinib 0 | [1] -0.008 | [2] 0.015 | [3] 0.02 | [4] 0.02 | [5] -0.028 | [6] -0.034 | [7] 0.026 | [8] 0.012 | IRAK-1-4 Inhibitor I 0.045

RTN4IP1 (UniProt Q8WWV3)
UniProt Q8WWV3, sequence (Q8WWV3 whole entry, looked up): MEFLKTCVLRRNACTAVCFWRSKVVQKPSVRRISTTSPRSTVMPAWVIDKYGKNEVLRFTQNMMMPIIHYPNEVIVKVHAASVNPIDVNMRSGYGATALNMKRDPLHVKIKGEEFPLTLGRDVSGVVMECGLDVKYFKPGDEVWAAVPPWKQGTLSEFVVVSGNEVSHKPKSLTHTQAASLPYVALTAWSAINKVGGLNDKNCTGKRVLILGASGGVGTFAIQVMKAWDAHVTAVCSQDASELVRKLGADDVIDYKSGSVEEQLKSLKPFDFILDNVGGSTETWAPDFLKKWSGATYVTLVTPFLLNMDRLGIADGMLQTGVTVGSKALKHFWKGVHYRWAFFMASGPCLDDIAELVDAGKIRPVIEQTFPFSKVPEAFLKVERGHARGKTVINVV
inactive: erlotinib -0.028 | [1] 0.031 | [2] -0.028 | [3] 0.065 | [4] -0.017 | [5] -0.003 | [6] 0.022 | [7] 0.033 | [8] -0.016 | IRAK-1-4 Inhibitor I 0.011

RAPGEF2, A0A2R8YGD3
inactive: erlotinib -0.009 | [1] 0.16 | [2] 0.038 | [3] 0.042 | [4] -0.083 | [5] -0.047 | [6] 0.053 | [7] 0.007 | [8] -0.085 | IRAK-1-4 Inhibitor I 0.007

RABL3 (UniProt Q5HYI8)
active: erlotinib 0.706 | [5] 0.96
inactive: [1] -0.019 | [2] -0.025 | [3] 0.011 | [4] 0.008 | [6] -0.041 | [7] 0.015 | [8] 0.017 | IRAK-1-4 Inhibitor I 0.48

RIC1 (UniProt Q4ADV7)
inactive: erlotinib 0 | [1] -0.239 | [2] -0.074 | [3] 0.025 | [4] -0.176 | [5] 0.044 | [6] 0.035 | [7] 0.038 | [8] 0.057 | IRAK-1-4 Inhibitor I 0.022

RIOK1 (UniProt Q9BRS2)
UniProt Q9BRS2, sequence (Q9BRS2 whole entry, looked up): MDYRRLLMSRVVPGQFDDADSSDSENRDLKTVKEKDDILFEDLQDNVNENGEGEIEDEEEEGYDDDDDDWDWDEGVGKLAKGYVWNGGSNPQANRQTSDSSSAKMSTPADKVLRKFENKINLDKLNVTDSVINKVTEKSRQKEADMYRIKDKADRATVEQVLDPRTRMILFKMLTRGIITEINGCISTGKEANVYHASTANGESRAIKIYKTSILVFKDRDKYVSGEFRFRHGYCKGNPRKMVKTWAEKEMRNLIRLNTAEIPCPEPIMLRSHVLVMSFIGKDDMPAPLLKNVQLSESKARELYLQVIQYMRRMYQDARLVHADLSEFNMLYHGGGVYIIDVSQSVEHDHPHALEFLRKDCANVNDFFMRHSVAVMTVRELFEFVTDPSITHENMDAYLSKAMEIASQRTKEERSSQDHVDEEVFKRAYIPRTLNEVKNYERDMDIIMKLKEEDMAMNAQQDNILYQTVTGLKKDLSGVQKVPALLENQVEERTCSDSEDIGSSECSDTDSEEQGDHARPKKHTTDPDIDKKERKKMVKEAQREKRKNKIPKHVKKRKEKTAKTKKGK
active: [4] 0.393 | [6] 0.4
inactive: erlotinib -0.033 | [1] -0.029 | [2] 0.034 | [3] 0.209 | [5] 0.128 | [7] -0.024 | [8] 0.028 | IRAK-1-4 Inhibitor I -0.02

RBM4 (UniProt Q9BWF3)
UniProt Q9BWF3, sequence (Q9BWF3 whole entry, looked up): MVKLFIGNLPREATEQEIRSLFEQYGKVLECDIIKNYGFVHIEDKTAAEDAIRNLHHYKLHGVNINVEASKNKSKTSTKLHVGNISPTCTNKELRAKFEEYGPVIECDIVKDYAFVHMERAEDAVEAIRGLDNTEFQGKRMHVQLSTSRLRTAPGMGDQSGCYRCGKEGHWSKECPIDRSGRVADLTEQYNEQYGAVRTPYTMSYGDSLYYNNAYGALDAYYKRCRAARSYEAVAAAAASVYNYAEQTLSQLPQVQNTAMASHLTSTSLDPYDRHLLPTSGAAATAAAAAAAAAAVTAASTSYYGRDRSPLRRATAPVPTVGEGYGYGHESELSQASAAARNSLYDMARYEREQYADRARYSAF
inactive: erlotinib -0.031 | [1] 0.059 | [2] -0.008 | [3] 0.009 | [4] 0.008 | [5] -0.065 | [6] -0.008 | [7] 0.001 | [8] 0 | IRAK-1-4 Inhibitor I -0.003

ROCK1 (UniProt Q13464)
inactive: erlotinib -0.01 | [1] 0.029 | [2] 0 | [3] 0.075 | [4] -0.036 | [5] -0.004 | [6] -0.041 | [7] 0.008 | [8] 0.075 | IRAK-1-4 Inhibitor I 0.004

RARS (UniProt P54136)
inactive: erlotinib 0.037 | [1] 0.029 | [2] -0.023 | [3] 0.023 | [4] 0.043 | [5] 0.029 | [6] -0.025 | [7] -0.005 | [8] 0.005 | IRAK-1-4 Inhibitor I 0.008

RABGGTB (UniProt P53611)
UniProt P53611, sequence (P53611 whole entry, looked up): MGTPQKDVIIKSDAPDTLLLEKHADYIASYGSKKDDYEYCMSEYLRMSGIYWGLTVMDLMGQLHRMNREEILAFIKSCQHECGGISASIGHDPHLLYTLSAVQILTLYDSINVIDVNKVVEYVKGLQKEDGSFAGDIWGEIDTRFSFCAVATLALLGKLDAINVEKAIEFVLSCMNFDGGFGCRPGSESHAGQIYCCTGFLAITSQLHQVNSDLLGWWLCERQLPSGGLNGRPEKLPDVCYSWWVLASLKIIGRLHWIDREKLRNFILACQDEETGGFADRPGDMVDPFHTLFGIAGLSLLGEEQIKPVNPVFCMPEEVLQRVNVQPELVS
inactive: erlotinib 0.01 | [1] 0.026 | [2] -0.015 | [3] 0.021 | [4] 0.04 | [5] -0.023 | [6] -0.093 | [7] -0.029 | [8] 0.003 | IRAK-1-4 Inhibitor I 0.03

RSU1 (UniProt Q15404)
UniProt Q15404, sequence (Q15404 whole entry, looked up): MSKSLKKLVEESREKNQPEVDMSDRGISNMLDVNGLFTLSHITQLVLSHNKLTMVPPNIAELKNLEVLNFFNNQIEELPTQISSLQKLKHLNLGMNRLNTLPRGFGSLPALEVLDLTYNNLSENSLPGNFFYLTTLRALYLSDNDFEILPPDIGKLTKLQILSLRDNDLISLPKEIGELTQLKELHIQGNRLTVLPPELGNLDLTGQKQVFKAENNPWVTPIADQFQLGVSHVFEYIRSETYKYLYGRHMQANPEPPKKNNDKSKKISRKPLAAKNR
inactive: erlotinib 0.017 | [1] 0.006 | [2] -0.039 | [3] -0.052 | [4] -0.011 | [5] -0.003 | [6] 0.017 | [7] 0.009 | [8] -0.027 | IRAK-1-4 Inhibitor I 0

RFC4 (UniProt P35249)
UniProt P35249, sequence (P35249 whole entry, looked up): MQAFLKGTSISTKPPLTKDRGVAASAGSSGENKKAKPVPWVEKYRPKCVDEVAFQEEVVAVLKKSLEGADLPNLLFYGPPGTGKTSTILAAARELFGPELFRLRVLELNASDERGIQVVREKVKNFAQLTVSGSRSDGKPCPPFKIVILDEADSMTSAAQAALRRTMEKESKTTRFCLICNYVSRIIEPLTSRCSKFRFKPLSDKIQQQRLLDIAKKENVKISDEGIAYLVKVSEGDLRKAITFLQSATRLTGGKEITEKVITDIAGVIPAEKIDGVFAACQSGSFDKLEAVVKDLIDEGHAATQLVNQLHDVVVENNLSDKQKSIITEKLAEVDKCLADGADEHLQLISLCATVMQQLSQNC
inactive: erlotinib 0.006 | [1] 0.027 | [2] -0.033 | [3] -0.027 | [4] 0.018 | [5] 0.007 | [6] -0.056 | [7] -0.022 | [8] -0.012 | IRAK-1-4 Inhibitor I -0.018

RIOK2 (UniProt Q9BVS4)
UniProt Q9BVS4, sequence (Q9BVS4 whole entry, looked up): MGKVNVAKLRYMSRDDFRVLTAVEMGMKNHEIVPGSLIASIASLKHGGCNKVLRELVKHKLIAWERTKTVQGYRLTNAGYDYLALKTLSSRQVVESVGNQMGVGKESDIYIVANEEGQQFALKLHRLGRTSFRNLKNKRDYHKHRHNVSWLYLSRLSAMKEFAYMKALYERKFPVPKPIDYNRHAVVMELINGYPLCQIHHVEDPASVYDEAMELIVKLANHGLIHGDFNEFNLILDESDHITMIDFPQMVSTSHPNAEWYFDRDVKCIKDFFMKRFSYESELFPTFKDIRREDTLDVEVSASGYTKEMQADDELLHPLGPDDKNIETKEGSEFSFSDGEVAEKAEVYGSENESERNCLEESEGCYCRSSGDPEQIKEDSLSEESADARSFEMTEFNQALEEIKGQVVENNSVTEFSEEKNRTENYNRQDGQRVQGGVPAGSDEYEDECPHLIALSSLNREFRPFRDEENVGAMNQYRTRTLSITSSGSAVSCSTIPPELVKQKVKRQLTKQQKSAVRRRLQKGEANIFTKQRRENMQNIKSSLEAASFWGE
active: [6] 0.395
inactive: erlotinib -0.018 | [1] -0.045 | [2] -0.015 | [3] 0.07 | [4] 0.038 | [5] 0.029 | [7] -0.01 | [8] -0.019 | IRAK-1-4 Inhibitor I -0.005

RBM5 (UniProt P52756)
inactive: erlotinib 0.095 | [1] -0.042 | [2] 0.054 | [3] 0.006 | [4] -0.006 | [5] 0.015 | [6] -0.121 | [7] -0.021 | [8] -0.001 | IRAK-1-4 Inhibitor I -0.023

RRM1 (UniProt P23921)
UniProt P23921, sequence (P23921 whole entry, looked up): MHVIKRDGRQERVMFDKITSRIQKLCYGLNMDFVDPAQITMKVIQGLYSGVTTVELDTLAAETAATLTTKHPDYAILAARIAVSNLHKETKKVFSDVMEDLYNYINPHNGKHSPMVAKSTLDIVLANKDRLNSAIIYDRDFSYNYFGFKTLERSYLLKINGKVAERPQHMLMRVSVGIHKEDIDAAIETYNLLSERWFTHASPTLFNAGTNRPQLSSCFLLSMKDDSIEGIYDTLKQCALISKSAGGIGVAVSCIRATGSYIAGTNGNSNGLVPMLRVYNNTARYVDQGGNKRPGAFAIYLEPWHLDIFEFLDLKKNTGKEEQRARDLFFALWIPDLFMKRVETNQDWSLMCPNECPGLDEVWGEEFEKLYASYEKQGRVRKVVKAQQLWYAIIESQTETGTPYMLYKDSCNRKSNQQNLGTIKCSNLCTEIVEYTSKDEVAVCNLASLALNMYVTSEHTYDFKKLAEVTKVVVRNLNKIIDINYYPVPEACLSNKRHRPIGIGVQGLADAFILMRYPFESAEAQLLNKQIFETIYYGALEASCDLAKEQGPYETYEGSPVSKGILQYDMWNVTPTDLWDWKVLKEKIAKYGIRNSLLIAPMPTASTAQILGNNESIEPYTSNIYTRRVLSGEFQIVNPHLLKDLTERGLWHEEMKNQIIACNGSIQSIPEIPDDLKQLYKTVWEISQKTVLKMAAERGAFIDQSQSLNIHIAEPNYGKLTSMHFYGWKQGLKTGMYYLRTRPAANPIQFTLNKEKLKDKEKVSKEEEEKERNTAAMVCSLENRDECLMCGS
inactive: erlotinib 0.018 | [1] -0.019 | [2] 0.007 | [3] 0.025 | [4] 0.029 | [5] -0.01 | [6] -0.043 | [7] -0.046 | [8] -0.022 | IRAK-1-4 Inhibitor I 0.021

RBBP7 (UniProt Q16576)
inactive: erlotinib -0.038 | [1] -0.032 | [2] -0.021 | [3] -0.005 | [4] 0.007 | [5] -0.014 | [6] -0.008 | [7] 0.045 | [8] -0.022 | IRAK-1-4 Inhibitor I -0.082

RPS6KB1 (UniProt P23443)
active: [6] 0.322
inactive: erlotinib -0.017 | [1] -0.018 | [2] -0.034 | [3] 0.013 | [4] -0.001 | [5] 0.083 | [7] 0.085 | [8] 0.027 | IRAK-1-4 Inhibitor I 0.028

RHOA (UniProt P61586)
inactive: erlotinib 0.001 | [1] -0.093 | [2] 0.049 | [3] -0.093 | [4] -0.09 | [5] 0.064 | [6] 0.038 | [7] -0.022 | [8] 0.039 | IRAK-1-4 Inhibitor I -0.022

RNF168 (UniProt Q8IYW5)
UniProt Q8IYW5, sequence (Q8IYW5 whole entry, looked up): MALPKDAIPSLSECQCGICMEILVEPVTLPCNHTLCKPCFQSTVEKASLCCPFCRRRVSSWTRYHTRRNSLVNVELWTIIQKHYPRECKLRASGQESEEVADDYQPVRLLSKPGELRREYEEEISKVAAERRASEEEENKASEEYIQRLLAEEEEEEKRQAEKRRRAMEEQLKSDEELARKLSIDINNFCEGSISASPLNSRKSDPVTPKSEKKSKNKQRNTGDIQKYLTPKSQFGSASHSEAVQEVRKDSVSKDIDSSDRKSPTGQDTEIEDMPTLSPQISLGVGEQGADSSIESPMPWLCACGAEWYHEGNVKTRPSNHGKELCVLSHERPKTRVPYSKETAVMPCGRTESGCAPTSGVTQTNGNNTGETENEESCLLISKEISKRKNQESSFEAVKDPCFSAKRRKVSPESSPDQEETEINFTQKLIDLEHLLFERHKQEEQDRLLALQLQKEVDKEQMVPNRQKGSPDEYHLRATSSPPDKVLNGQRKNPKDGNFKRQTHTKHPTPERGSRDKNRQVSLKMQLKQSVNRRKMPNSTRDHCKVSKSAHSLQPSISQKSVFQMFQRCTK
active: [7] -0.311
inactive: erlotinib -0.018 | [1] -0.023 | [2] 0.001 | [3] -0.081 | [4] 0.037 | [5] -0.007 | [6] -0.114 | [8] 0.053 | IRAK-1-4 Inhibitor I 0.008

RPN2 (UniProt P04844)
inactive: erlotinib 0 | [1] 0.014 | [2] -0.055 | [3] 0.022 | [4] 0.021 | [5] 0 | [6] -0.049 | [7] -0.007 | [8] 0.006 | IRAK-1-4 Inhibitor I 0.007

RNASEH2B (UniProt Q5TBB1)
UniProt Q5TBB1, sequence (Q5TBB1 whole entry, looked up): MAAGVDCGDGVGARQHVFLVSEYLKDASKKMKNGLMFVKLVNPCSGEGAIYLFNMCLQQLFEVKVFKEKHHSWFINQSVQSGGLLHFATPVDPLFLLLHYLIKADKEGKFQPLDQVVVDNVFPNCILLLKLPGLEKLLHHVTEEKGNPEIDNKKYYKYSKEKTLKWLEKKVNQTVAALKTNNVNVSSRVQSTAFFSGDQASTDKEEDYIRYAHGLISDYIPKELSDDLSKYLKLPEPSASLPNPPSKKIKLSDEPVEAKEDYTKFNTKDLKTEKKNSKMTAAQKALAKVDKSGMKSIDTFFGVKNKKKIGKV
inactive: erlotinib -0.01 | [1] 0.006 | [2] -0.024 | [3] 0.019 | [4] -0.011 | [5] 0.009 | [6] 0.024 | [7] -0.01 | [8] -0.041 | IRAK-1-4 Inhibitor I -0.003

RAB6D (UniProt Q53S08)
inactive: erlotinib 0.027 | [1] -0.071 | [2] 0.054 | [3] -0.025 | [4] -0.048 | [5] -0.019 | [6] 0.044 | [7] -0.038 | [8] 0.157 | IRAK-1-4 Inhibitor I 0.003

RPTOR (UniProt Q8N122)
inactive: erlotinib 0.032 | [1] 0.002 | [2] 0.062 | [3] 0.013 | [4] 0.017 | [5] -0.002 | [6] -0.002 | [7] -0.036 | [8] -0.015 | IRAK-1-4 Inhibitor I 0.003

SAMD4A (UniProt Q9UPU9)
inactive: erlotinib -0.172 | [1] -0.014 | [2] 0.11 | [3] 0.097 | [4] -0.153 | [5] 0.11 | [6] -0.041 | [7] -0.046 | [8] 0.013 | IRAK-1-4 Inhibitor I 0.063

RIPK1 (UniProt Q13546)
inactive: erlotinib -0.026 | [1] -0.01 | [2] -0.017 | [3] -0.022 | [4] -0.015 | [5] 0.008 | [6] 0.08 | [7] 0.031 | [8] -0.057 | IRAK-1-4 Inhibitor I 0

Reference: the supplement of paper PMC10849652
